High-throughput results (PubChem)
LYPLA1 counter – LYPLA1 (human) inhibition in PME1 counter-screen. O75608. recombinant LYPLA1, FP-Rh probe fluorescence polarization. inhibition, % at 5.9 µM. 0.16% of 320,000 active;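 active = inhibition above the mean of all tested compounds plus 3 SD, set per campaign, cut at about 14% in these data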;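 also: inhibitors block serine hydrolase probe labeling of LYPLA1 so polarization falls; 0% = enzyme with DMSO and 100% = wells lacking LYPLA1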
Target sequence (O75608 whole entry, looked up): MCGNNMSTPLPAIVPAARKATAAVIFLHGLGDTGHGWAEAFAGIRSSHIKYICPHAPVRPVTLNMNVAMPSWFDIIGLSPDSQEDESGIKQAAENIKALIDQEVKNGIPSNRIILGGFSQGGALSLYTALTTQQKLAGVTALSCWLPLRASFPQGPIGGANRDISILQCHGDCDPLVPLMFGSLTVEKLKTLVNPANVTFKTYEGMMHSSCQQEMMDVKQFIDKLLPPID
Fam108B counter – Fam108B inhibition, counter-screen for RBBP9 inhibitors. recombinant Fam108B, FP-Rh probe fluorescence polarization. inhibition, % at 9.51 µM. 0.33% of 300,000 active;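 active = inhibition above the screen mean inhibition plus 3 SD, computed separately per campaign, cut at about 18% in these data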;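 also: inhibitors lower polarization as less probe binds the enzyme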
PREPL inh – inhibitors of human prolyl oligopeptidase-like enzyme PREPL | Q4J6C6 | recombinant PREPL, fluorescence polarization activity-based probe | inhibition, % at 5.96 µM | 0.68% of 320,000 active | AID 2751; in the data active = inhibition above about 43%;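 also: 0% = enzyme with DMSO and 100% = wells lacking enzyme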
PME-1 inh – PME-1 (human) inhibition | 0.53% of 320,000 active | Q9Y570 | AID 2130 | recombinant PME-1, FP-Rh probe fluorescence polarization | inhibition, % at 5.9 µM;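 active = inhibition above the campaign mean of all compounds plus 3 SD, cut at about 26% in these data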;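 also: competitive labeling of PME-1 active site by serine hydrolase directed probe; 0% = PME-1 with DMSO and 100% = wells lacking PME-1 enzyme; inhibitors block probe labeling so polarization falls and inhibition rises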
Target sequence (Q9Y570 whole entry, looked up): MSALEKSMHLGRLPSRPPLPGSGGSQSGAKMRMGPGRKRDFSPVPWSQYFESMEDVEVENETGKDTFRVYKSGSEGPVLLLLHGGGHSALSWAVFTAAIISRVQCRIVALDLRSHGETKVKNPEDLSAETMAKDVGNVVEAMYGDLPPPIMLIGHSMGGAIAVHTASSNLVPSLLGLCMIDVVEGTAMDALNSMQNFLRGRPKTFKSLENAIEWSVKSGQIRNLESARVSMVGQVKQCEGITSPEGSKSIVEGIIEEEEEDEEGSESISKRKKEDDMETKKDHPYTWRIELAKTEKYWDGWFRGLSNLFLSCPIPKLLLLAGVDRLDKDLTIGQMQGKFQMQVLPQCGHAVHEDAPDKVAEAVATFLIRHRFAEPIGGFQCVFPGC
LYPLA2 inh – counter-screen for PME1 inhibitors: inhibitors of human LYPLA2. O95372. recombinant LYPLA2, FP-Rh probe fluorescence polarization. inhibition, % at 5.9 µM. 0.38% of 320,000 active;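 active = inhibition above the screen-wide mean plus 3 SD, limit set per campaign, cut at about 26% in these data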;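 also: 0% = LYPLA2 with DMSO and 100% = wells lacking LYPLA2 enzyme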
Fam108b inh conf – Fam108b (mouse) hydrolase inhibition, confirmation assay | shares compounds with Fam108B counter | recombinant Fam108b, FP-Rh probe fluorescence polarization | inhibition, % at 9.51 µM | 44% of 930 active | AID 1978;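 active = inhibition above a limit from the primary screen, the mean over all compounds plus 3 SD, cut at about 19% in these data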;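 also: 0% = median of active Fam108b wells and 100% = catalytically dead S170A mutant; inhibitors free the probe so polarization falls as inhibition rises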
Fam108b inh – mouse ABHD17B inhibition; recombinant Fam108b, gel-based ABPP, fluorophosphonate probe; AID 588649; 44% of 260 active; shares compounds with Fam108B counter; inhibition, % at 20 µM; in the data active = inhibition above about 40%
LYPLA1 conf – LYPLA1 (human) inhibition, confirmation counter-screen; inhibition, % at 5.9 µM; shares compounds with LYPLA1 counter; 69% of 480 active; recombinant LYPLA1, FP-Rh probe fluorescence polarization; AID 2233;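 active = mean inhibition across replicates above the hit cutoff set in the primary screen, cut at about 15% in these data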;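 also: loss of FP-Rh probe labeling of LYPLA1 seen as lower polarization; 0% = LYPLA1 with DMSO and 100% = wells lacking LYPLA1 enzyme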
Numbers without * were called inactive; · = not tested or not shown. The list is not random: actives were taken first. Their share in the collection is about 1.3%.

SMILES	LYPLA1 counter	Fam108B counter	PREPL inh	PME-1 inh	LYPLA2 inh	Fam108b inh conf	others
Cc1ccccc1N1C(=O)CC(N(O)c2ccccc2)C1=O (centres undefined)	1.0	1.9	-1.0	-2.6	4.0	·
COc1ccc2oc(=O)c(-c3csc(Nc4cccc(O)c4)n3)cc2c1	1.3	34.1*	35.8	47.3*	15.8	39.4*	Fam108b inh=100.0*
COc1cccc2c1C(=O)c1c(O)c3c(c(O)c1C2=O)C[C@@](O)(C(=O)CO)C[C@@H]3O[C@H]1C[C@H](N)[C@@H](O)[C@H](C)O1	57.0*	36.0*	30.1	45.6*	40.9*	35.5*	Fam108b inh=35.0;LYPLA1 conf=55.9*
Cc1c(C(=O)N2CCN(S(=O)(=O)c3ccccc3)CC2)oc2ccc(Br)cc12	·	·	11.1	·	·	·
CC(=O)c1cccc(OC(=O)c2cc(S(=O)(=O)N3CCOCC3)ccc2N2CCCC2)c1	-0.2	·	14.7	-4.6	-1.9	·
CC(C)OC(=O)c1ccc2nc3ccccc3nc2c1	5.8	6.4	8.1	0.4	1.0	·
COc1ccc(C(=O)N/C(=C\c2ccc(SC)cc2)C(=O)NCCCn2ccnc2)cc1OC	·	·	0.1	·	·	·
COc1ccc(NCC(=O)Nc2cccc(S(=O)(=O)N3CCCC3)c2)cc1Cl	·	·	29.1	·	·	·
CCOc1ccc(NC(=O)C2CC(=O)N(CC)C(=Nc3ccc4c(c3)OCO4)S2)cc1 (centres undefined)	1.7	6.9	20.6	1.4	5.0	·
Cc1ccc(NC(=O)C[n+]2cc(-c3ccc(C)cc3)n3c2CCC3)cc1	2.0	-0.2	14.6	2.7	2.9	·
CC1=NN(c2ccccc2)C(=O)/C1=C/c1c(O)n(-c2ccc(F)cc2)[nH]c1=O	0.0	46.5*	18.6	50.9*	4.8	50.8*	Fam108b inh=5.0
CCn1c(CSc2nccn2C)nc2cc(C(=O)O)ccc21	25.6*	20.3*	19.6	25.4	25.5	59.4*	Fam108b inh=0.0;LYPLA1 conf=24.2*
COc1cccc(-n2cnnc2SC(C)C(=O)NC2CCCC2)c1 (centres undefined)	-0.6	·	14.4	-3.7	-3.1	·
Clc1ccc(C2Nc3cccc4cccc(c34)N2)cc1	-4.7	27.8*	40.7	18.6	1.5	22.5*
CC(=O)c1cccn1S(=O)(=O)c1ccccc1	2.6	0.8	3.3	-0.9	-5.1	·
CSc1ccc(C2NC(=O)c3ccccc3N2)cc1 (centres undefined)	0.4	-0.9	-1.2	5.7	6.0	·
NS(=O)(=O)c1ccc(N=Nc2c(-c3ccccc3)[nH]n(-c3nc(-c4ccccc4)cs3)c2=O)cc1	2.0	33.2*	2.7	13.4	-3.3	1.3
Cc1ccc(C)c(-n2c3nc(=O)n(C)c(=O)c-3cc3ccccc32)c1	-1.0	-0.8	8.4	-6.1	7.9	·
Cc1cc(C)nc(SCC(=O)c2ccc(O)c(O)c2)n1	1.9	0.5	7.3	-6.6	7.8	·
O=C(OCc1c(-c2ccccc2)ncc2ccccc12)c1ccccc1C(F)(F)F	·	·	-1.8	·	·	·
O=C1c2cccc3cccc(c23)C(=O)N1CCN1CCN(CC(O)COc2ccc3ccccc3c2)CC1 (centres undefined)	-4.2	-8.5	2.5	-4.5	19.2	·
O=C(OCC(=O)N1CCOCC1)c1cc(-c2ccccc2)nc2ccccc12	·	·	11.4	·	·	·
Oc1ccc(-c2csc(Nc3ccccn3)n2)c(O)c1	-3.1	19.1*	17.5	14.1	-2.8	12.1
CSc1ccc(C2Nc3cccc4cccc(c34)N2)cc1	-17.3	18.8*	10.0	47.6*	-20.5	6.1
CCCn1nc([N+](=O)[O-])c(C(C#N)c2nc3ccccc3s2)c(Cl)c1=O (centres undefined)	-0.7	31.5*	19.5	35.9*	17.2	31.3*	Fam108b inh=0.0
SMILES	LYPLA1 counter	Fam108B counter	PREPL inh	PME-1 inh	LYPLA2 inh	Fam108b inh conf	others
CC(=O)Nc1ccc(N2C(=O)c3cccc4c(O)ccc(c34)C2=O)cc1	17.2*	25.6*	19.3	17.7	20.4	12.4	LYPLA1 conf=15.9*
O=C(CCS(=O)(=O)c1ccc(F)cc1)Nc1ccc(N2CCN(Cc3ccccc3)CC2)cc1	-1.5	·	19.8	-2.1	-0.8	·
CN(CC(=O)Nc1c(Cl)cccc1Cl)C(=O)CCNS(=O)(=O)c1ccccc1C(F)(F)F	0.2	2.0	-5.6	-3.7	4.7	·
O=C(C1CCN(S(=O)(=O)c2ccc(Br)s2)CC1)N1CCCCC1	0.4	0.4	13.0	7.9	7.7	·
CN1C(=O)/C(=C/c2ccc(-c3ccccc3[N+](=O)[O-])o2)SC1=Nc1ccc(Cl)c(C(=O)O)c1	-0.3	30.3*	16.4	12.1	2.9	11.2
COc1cc(/C=C2/C(=O)NN(c3cccc(C)c3)C2=O)cc([N+](=O)[O-])c1O	3.6	82.5*	2.7	5.7	4.4	5.7
NS(=O)(=O)c1ccc(Nc2nc(-c3ccc(O)cc3O)cs2)cc1	-9.3	22.6*	17.0	11.8	0.0	98.6*	Fam108b inh=35.0
COc1ccc(-c2oc(NC(=O)CCl)c(C#N)c2-c2ccc(OC)cc2)cc1	3.4	22.4*	13.2	41.9*	8.3	33.7*	Fam108b inh=20.0
Nc1ccc(C(=O)N/N=C\c2cc(N=Nc3cccc4ccccc34)ccc2O)cc1	-5.1	20.8*	14.0	39.7*	7.2	17.5
Cc1cccnc1Nc1nc(-c2ccc(O)cc2O)cs1	0.3	18.3*	5.7	22.9	-4.8	10.2
O=C(Nc1ccc(Nc2ccccc2)cc1)Nc1ccccc1Cl	-17.5	22.2*	23.3	31.4*	-1.4	-1.9
COc1ccc(C(CNC(=O)C2COc3ccccc3O2)N2CCCC2)cc1 (centres undefined)	4.9	·	14.6	1.7	7.3	·
O=C(O)c1ccccc1N/N=C/c1cc(Br)cc(Br)c1O	28.6*	26.7*	19.3	49.4*	11.7	18.9*	LYPLA1 conf=23.1*
CCC(C)(C)NC(=O)c1ccc(S(=O)(=O)N2CCCCCC2)cc1	-0.3	-4.2	13.5	-3.4	-2.2	·
COC(=O)N/N=C/c1cc(N=Nc2ccccc2Cl)ccc1O	-18.1	22.3*	22.3	-2.1	-14.5	-2.9
COc1ccc(NC(=O)CN2C(=O)COc3ccc(C)cc32)cc1	-1.3	0.1	-7.0	1.7	-2.4	·
O=C(c1cccnc1)N1N=C(c2cccs2)CC1c1ccc(F)cc1 (centres undefined)	-1.8	0.0	-9.1	-2.8	2.2	·
Cc1ccc(C(=O)OC(C)C(=O)c2cc(C)c(C)cc2C)o1 (centres undefined)	-0.3	-0.1	-1.9	-2.8	-1.2	·
O=C(O)C1Nc2ccc(OC(F)(F)F)cc2C2C=CCC12 (centres undefined)	-1.1	22.5*	10.6	6.2	7.3	4.2
Cc1cc(SCC(=O)c2ccc(O)c(O)c2)n2nc(C)c(-c3ccccc3)c2n1	-17.1	18.3*	42.5	15.1	7.2	-16.5
